The values that follow come from PubChem BioAssay (EPA / NIEHS).

In general, AC50 refers to the concentration at which the activity in the assay is half-maximal.

The target of assay [1] is Nuclear receptor subfamily 1 group I member 2 (Mus musculus) (UniProt O54915). Briefly: ATG_mPXR_XSP1: Attagene TRANS-FACTORIAL Multi-Species (XSP1) HepG2 Assay for mouse Pregnane X Receptor (PXR) (AID 2283803). A digest of the protocol:
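Transiently transfected HepG2 cells expressing a receptor-Gal4 chimera drive a GAL4-UAS reporter; 3 nM 6-alpha-fluorotestosterone included. Reporter mRNA read 24 h post-dose by RT-PCR and capillary electrophoresis; gain of signal relative to DMSO.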

In assay [2] the target is frog Thyroid hormone Receptor alpha (TRa), thra-a (gene 397942) (UniProt P15204). Briefly: ATG_frTRa_XSP1: Attagene TRANS-FACTORIAL Multi-Species (XSP1) HepG2 Assay for frog Thyroid hormone Receptor alpha (TRa) (AID 2283804). A digest of the protocol: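 HepG2 cells transiently transfected with frog TRa-GAL4 chimeric reporter units, dosed 24 hr with 3 nM 6-alpha-fluorotestosterone present; reporter mRNA quantified by RT-PCR, fluorescent labelling and capillary electrophoresis, gain of signal versus DMSO.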

Assay [3] concerns the target zebrafish Thyroid Hormone Receptor alpha (TRa), thraa (gene 30670) (UniProt Q98867). Briefly: ATG_zfTRa_XSP1: Attagene TRANS-FACTORIAL Multi-Species (XSP1) HepG2 Assay for zebrafish Thyroid Hormone Receptor alpha (TRa) (AID 2283807). A digest of the protocol: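 HepG2 cells transiently transfected with GAL4-UAS reporter units including a zebrafish TRa–Gal4 chimera, dosed 24 h with 3 nM 6-alpha-fluorotestosterone present. Reporter mRNA quantified by RT-PCR and capillary electrophoresis; gain versus DMSO.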

For assay [4], the target named is human Thyroid hormone Receptor beta (TRb), THRB (gene 7068) (UniProt P10828). Description: ATG_hTRb_XSP1: Attagene TRANS-FACTORIAL Multi-Species (XSP1) HepG2 Assay for human Thyroid hormone Receptor beta (TRb) (AID 2283808). A digest of the protocol: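 HepG2 cells transiently transfected with reporter units driving GAL4-UAS reporters for chimeric NR-Gal4 proteins; 24 h chemical exposure with 3 nM 6-alpha-fluorotestosterone present. Reporter mRNA quantified by RT-PCR and capillary electrophoresis, gain of signal versus DMSO.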

A short description of assay [5]: ATG_XTT_Cytotoxicity_XSP1: Cytotoxicity Assessment in the Attagene TRANS-FACTORIAL Multi-Species (XSP1) HepG2 Assay (AID 2283810). The method in brief: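 XTT viability readout taken at 24 hours post-dosing in HepG2 liver cells co-treated with 3 nM 6-alpha-fluorotestosterone. Signal loss relative to DMSO controls reflects cytotoxicity.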
The nature of assay [6]: ATG_M_06_XSP2: Attagene TRANS-FACTORIAL Multi-Species (XSP2) HepG2 Assay for M06 Transcription Factor (Internal Marker) (AID 2283811).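 Note: internal background marker reporter mRNA measured by RT-PCR and capillary electrophoresis; hits are increases in signal above the DMSO baseline.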 The method in brief:
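HepG2, multiplexed reporter transfection; 24 h dosing; AR stimulated with 3 nM 6-alpha-fluorotestosterone + 1.5 nM norgestrel; RNA → RT-PCR → 6-FAM primer extension → HpaI → CE. Positive direction vs DMSO.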

The target in assay [7] is Estrogen receptor beta (Homo sapiens) (UniProt Q92731). Briefly: ATG_hERb_XSP2: Attagene TRANS-FACTORIAL Multi-Species (XSP2) HepG2 Assay for human Estrogen Receptor (ERb) (AID 2283813).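 Note: actives raise reporter mRNA above DMSO so AC50 reflects agonist induction.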 A digest of the protocol:
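HepG2 cells transiently transfected with GAL4-UAS reporter units and chimeric human ERb-Gal4, 24 h exposure. Reporter mRNA quantified by RT-PCR with FAM labelling, HpaI digestion and capillary electrophoresis; gain of signal versus DMSO.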

The target of assay [8] is zebrafish Thyroid Hormone Receptor beta (TRb), thrb (gene 30607) (UniProt Q9PVE4). Briefly: ATG_zfTRb_XSP1: Attagene TRANS-FACTORIAL Multi-Species (XSP1) HepG2 Assay for zebrafish Thyroid Hormone Receptor beta (TRb) (AID 2283809). The method in brief:
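HepG2 cells transiently transfected with multiplexed GAL4-UAS reporter units expressing chimeric zebrafish TRb–Gal4. Dosed 24 h with 3 nM 6-alpha-fluorotestosterone present; reporter mRNA measured by RT-PCR, HpaI digestion and capillary electrophoresis; gain of signal versus DMSO.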

For assay [9], the system named is turtle Thyroid Hormone Receptor, alpha (TRa), gene 101949057. Briefly: ATG_trTRa_XSP1: Attagene TRANS-FACTORIAL Multi-Species (XSP1) HepG2 Assay for turtle Thyroid Hormone Receptor, alpha (TRa) (AID 2283806). A digest of the protocol: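 HepG2 cells transiently transfected with GAL4-UAS reporter units and chimeric receptor-Gal4 constructs, with 3 nM 6-alpha-fluorotestosterone present. Reporter mRNA was quantified 24 h after dosing by RT-PCR, 6-FAM labelling and capillary electrophoresis; gain of signal versus DMSO.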

In assay [10] the target is human Thyroid hormone Receptor alpha (TRa), THRA (gene 7067) (UniProt P10827). Description: ATG_hTRa_XSP1: Attagene TRANS-FACTORIAL Multi-Species (XSP1) HepG2 Assay for human Thyroid hormone Receptor alpha (TRa) (AID 2283805). The method in brief: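 HepG2 cells transiently transfected with GAL4-UAS reporter units expressing chimeric NR-Gal4 proteins, dosed 24 hours with 3 nM 6-alpha-fluorotestosterone present. Reporter mRNA measured by RT-PCR and capillary electrophoresis; gain of signal fitted versus DMSO.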

Inconclusive results are not listed. The source made the active and inactive calls. Rule for the calls: active = hit-call score of the fitted dose curve at least 0.9, where 1 is the maximum; inconclusive = response in the unintended direction; inactive = score below 0.9.

Sequence of zebrafish Thyroid Hormone Receptor beta (TRb), thrb (gene 30607) (Q9PVE4 whole entry, looked up, the tested form may be a part): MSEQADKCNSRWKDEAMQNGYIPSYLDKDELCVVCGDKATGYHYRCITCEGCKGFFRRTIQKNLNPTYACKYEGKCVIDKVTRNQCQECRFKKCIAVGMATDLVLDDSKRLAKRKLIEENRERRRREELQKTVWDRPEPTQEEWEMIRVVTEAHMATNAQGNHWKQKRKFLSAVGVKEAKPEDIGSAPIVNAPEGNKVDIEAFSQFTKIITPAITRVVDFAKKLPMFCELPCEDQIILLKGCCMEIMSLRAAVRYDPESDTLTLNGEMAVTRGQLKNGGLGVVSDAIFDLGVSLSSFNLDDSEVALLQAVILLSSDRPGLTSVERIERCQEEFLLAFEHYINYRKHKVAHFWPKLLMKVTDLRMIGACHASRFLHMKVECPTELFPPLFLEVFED
Sequence of Nuclear receptor subfamily 1 group I member 2 (Mus musculus) (O54915 whole entry, looked up, the tested form may be a part): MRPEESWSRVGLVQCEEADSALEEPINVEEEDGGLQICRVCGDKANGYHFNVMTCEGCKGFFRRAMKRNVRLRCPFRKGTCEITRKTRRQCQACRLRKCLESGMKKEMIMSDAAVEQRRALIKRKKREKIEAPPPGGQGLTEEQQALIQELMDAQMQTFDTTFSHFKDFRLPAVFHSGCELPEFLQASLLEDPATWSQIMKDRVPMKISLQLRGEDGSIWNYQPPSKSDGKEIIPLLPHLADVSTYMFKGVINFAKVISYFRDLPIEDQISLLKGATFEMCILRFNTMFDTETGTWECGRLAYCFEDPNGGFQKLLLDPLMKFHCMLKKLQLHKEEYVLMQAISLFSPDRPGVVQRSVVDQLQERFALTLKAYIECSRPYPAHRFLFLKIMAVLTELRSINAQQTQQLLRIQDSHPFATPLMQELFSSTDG
Sequence of frog Thyroid hormone Receptor alpha (TRa), thra-a (gene 397942) (P15204 whole entry, looked up, the tested form may be a part): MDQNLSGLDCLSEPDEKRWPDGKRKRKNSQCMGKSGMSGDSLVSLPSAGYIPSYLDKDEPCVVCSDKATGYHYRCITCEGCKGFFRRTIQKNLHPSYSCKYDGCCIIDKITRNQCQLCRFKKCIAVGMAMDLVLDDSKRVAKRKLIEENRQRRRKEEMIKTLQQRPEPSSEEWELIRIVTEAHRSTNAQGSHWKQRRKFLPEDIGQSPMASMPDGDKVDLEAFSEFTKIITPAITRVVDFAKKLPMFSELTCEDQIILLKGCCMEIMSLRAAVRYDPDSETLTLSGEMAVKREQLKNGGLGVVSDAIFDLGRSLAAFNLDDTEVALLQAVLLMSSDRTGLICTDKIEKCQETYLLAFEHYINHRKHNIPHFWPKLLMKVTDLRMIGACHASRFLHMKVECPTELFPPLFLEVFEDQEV
Sequence of human Thyroid hormone Receptor beta (TRb), THRB (gene 7068) (P10828 whole entry, looked up, the tested form may be a part): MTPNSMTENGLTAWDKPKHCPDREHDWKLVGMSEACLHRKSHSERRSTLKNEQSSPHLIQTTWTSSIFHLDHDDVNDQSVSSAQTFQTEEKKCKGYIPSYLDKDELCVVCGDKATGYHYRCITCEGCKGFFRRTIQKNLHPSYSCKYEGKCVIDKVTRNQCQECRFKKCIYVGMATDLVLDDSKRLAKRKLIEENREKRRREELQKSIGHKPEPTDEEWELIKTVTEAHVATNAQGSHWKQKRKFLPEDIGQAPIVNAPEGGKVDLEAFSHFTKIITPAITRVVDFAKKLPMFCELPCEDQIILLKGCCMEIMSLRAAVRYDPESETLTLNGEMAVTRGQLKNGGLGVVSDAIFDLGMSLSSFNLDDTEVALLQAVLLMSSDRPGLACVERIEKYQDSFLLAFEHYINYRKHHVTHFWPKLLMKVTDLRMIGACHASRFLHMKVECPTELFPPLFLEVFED
Sequence of zebrafish Thyroid Hormone Receptor alpha (TRa), thraa (gene 30670) (Q98867 whole entry, looked up, the tested form may be a part): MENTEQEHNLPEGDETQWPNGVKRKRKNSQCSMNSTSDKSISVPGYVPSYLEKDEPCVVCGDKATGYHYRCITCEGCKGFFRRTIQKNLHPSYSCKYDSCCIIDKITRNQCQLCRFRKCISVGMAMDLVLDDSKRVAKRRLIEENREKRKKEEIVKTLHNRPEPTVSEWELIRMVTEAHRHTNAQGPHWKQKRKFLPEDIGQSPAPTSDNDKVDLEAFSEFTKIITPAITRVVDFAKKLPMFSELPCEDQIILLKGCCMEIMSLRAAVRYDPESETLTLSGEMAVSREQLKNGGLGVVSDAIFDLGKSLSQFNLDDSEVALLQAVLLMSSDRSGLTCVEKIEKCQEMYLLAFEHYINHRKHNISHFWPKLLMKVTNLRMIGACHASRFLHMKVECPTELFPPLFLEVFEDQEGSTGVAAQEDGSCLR
Sequence of human Thyroid hormone Receptor alpha (TRa), THRA (gene 7067) (P10827 whole entry, looked up, the tested form may be a part): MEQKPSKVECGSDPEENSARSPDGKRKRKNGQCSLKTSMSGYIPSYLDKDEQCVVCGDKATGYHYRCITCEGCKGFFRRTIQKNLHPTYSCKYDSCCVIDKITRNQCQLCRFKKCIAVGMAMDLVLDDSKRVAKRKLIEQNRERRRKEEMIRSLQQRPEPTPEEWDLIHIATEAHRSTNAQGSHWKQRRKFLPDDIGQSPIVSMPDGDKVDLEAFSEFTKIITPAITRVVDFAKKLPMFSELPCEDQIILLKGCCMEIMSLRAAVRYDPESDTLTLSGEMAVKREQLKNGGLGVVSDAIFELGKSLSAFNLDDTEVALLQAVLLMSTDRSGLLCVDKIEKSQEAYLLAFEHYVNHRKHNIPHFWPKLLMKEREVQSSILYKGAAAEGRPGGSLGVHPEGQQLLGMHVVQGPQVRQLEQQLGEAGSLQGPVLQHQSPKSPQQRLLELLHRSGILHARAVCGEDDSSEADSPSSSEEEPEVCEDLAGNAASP
Sequence of Estrogen receptor beta (Homo sapiens) (Q92731 whole entry, looked up, the tested form may be a part): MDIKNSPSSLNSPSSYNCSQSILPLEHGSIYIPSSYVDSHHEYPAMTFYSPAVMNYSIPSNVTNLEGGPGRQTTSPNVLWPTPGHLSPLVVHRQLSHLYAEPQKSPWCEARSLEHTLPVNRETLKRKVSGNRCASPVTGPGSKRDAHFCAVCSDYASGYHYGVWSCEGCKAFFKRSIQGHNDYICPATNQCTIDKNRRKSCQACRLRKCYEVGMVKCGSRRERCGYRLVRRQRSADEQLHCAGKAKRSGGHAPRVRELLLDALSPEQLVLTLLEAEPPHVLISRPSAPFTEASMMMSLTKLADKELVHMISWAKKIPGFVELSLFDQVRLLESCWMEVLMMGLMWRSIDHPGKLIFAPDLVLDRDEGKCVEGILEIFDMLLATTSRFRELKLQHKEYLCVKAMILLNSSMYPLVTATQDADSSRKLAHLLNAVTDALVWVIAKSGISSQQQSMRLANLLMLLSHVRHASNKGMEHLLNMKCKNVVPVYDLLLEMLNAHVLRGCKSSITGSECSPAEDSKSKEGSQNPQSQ

Take `C=CCOC(Cn1ccnc1)c1ccc(Cl)cc1Cl` (centres undefined): the AC50 in assay [1] is 0.948 µM (active). Also, the result in assay [2], in [3], in assay [4], in assay [5], in assay [6] and in assay [7] was inactive.

In the case of `CCCCC(CC)CN1C(=O)C2C3C=CC(C3)C2C1=O` (centres undefined), in assay [1], the AC50 was 0.845 µM (active). For the same molecule, the call in assay [8], in assay [5] and in assay [7] was inactive.

For `CSC(=O)c1cccc2nnsc12`, in assay [6], the molecule was classed as inactive.

Consider `C#C[C@]1(O)CC[C@H]2[C@@H]3CCC4=CC(=O)CC[C@@H]4[C@H]3CC[C@@]21CC`, for which the outcome in assay [2], in assay [9], in assay [3], in assay [4], in assay [8] and in assay [6] was inactive.

Take `CC1(C)C(C=C(Cl)Cl)C1C(=O)OCc1cccc(Oc2ccccc2)c1` (centres undefined): in [1], the AC50 was 1.73 µM (active). In addition, the molecule was classed as inactive in assay [2], in [9] and in [3].

As for `O=C(c1ccc(O)cc1O)c1ccc(O)cc1O`, the outcome in assay [2], in assay [10], in assay [3], in [4], in assay [8] and in assay [5] was inactive. Moreover, the molecule was classed as inactive in [6]. The AC50 in assay [7] was 1.32 µM (active).

`CC(C)(c1ccc(O)cc1)c1ccc(O)cc1`: the result in assay [1], in assay [2], in [10], in assay [9], in assay [3] and in assay [8] was inactive. Moreover, in assay [6], the molecule was classed as inactive.

In the case of `CN(C)C(=O)Nc1ccc(Cl)c(Cl)c1`, the call in assay [6] was inactive.

On to `CC(=O)S[C@@H]1CC2=CC(=O)CC[C@]2(C)[C@H]2CC[C@@]3(C)[C@@H](CC[C@@]34CCC(=O)O4)[C@H]12`, for which the AC50 in assay [1] was 0.411 µM (active). Further, the result in assay [2], in assay [10], in assay [3], in assay [4], in [8] and in assay [6] was inactive. Also, the molecule was called inactive in assay [7].

Take `Oc1ccc(C(c2ccc(O)cc2)C(Cl)(Cl)Cl)cc1`: the molecule was called inactive in [1], in [2], in [9], in [3], in [4] and in assay [8]. Further, the molecule was called inactive in assay [6] and in assay [7].

For `CC(C)CCCCCCc1ccc(O)cc1`, the result in assay [1], in assay [9], in assay [8], in assay [6] and in assay [7] was inactive.
